Source: PubChem BioAssay (NCATS)
Results filed as inconclusive are left out. The source made the active and inactive calls. Calls come from the whole dose curve; as a rule, active = well fitted inhibition curve with a large enough effect; inconclusive = small, poorly fitted or top-dose-only effect; inactive = flat fitted curve, though single readings scatter.

Key:
Experiment in all cases: Cytotoxic Profiling of Annotated Libraries Using Quantitative High-Throughput Screening (AID 1296008); note: nearly all actives have a fitted effect of over 60% in size
Conditions in all cases: Five cell lines viability, CellTiter-Glo ATP luminescence, 48-72 h; max response: stronger effect = lower value
[1] = system: CRL-7250
Method in brief: (§1)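 Cells exposed to compounds for 48 or 72 hr at 37 degrees Celsius. Viability read as ATP-coupled luminescence with CellTiter-Glo after 10 min at room temperature.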

[2] = system: HEK293
Method in brief: as §1

[3] = system: HaCat
Method in brief: as §1

[4] = system: KB-3-1
Method in brief: as §1

[5] = system: NIH3T3
Method in brief: as §1
% is set by controls: 0 for no effect and ±100 for the full control effect; potency is the fitted concentration of half-maximal effect.

C/C=C/C=C/C1=C2C(=O)C3(C)C4C(C(=O)CC(O)/C=C/C)=C(O1)C1(C)C2C2(C)OC1(O)C4(C)OC23O (stereo not given)
inactive: outcome [1] | max response [2] -2.55% | outcome [3] | max response [4] 3.96% | outcome [5]

CC(=O)c1ccc(O[C@@H]2OC[C@@H](O)[C@H](O)[C@H]2O[C@]2(CO)O[C@H](CO)[C@@H](O)[C@@H]2O)c(O)c1
inactive: outcome [1] | max response [2] 2.18% | outcome [3] | outcome [4] | outcome [5]

CC1(C)[C@@H]2CC=C(CO[C@@H]3O[C@H](CO[C@@H]4OC[C@H](O)[C@H](O)[C@H]4O)[C@@H](O)[C@H](O)[C@H]3O)[C@H]1C2
inactive: max response [1] 0.583% | max response [2] 2.49% | max response [3] -0.954% | outcome [4] | outcome [5]

COc1cc2nc(=NC(=O)c3cccnc3)n3c(c2cc1OC)NCC3
inactive: max response [1] 4.99% | max response [2] -3.57% | outcome [4] | outcome [5]
active: Potency [3] 16.4 µM

C/C(=C\CCC(C)(C)O)CCO[C@@H]1O[C@H](CO[C@@H]2O[C@@H](C)[C@H](O)[C@@H](O)[C@H]2O)[C@@H](O)[C@H](O)[C@H]1O
inactive: outcome [1] | max response [2] -3.15% | outcome [3] | max response [4] 4.26% | outcome [5]

COC(=O)c1cc(OC)cc(OC)c1C(=O)c1c(OC)cc2c(c1O)C1CCC(O)C(C)(O2)O1 (stereo not given)
inactive: outcome [1] | max response [2] 0.585% | outcome [3] | outcome [4] | outcome [5]

C=C(C(=O)O)[C@H]1C[C@]2(C)C(=O)CC[C@]23O[C@H]1C[C@@H]3C
inactive: max response [1] -1.57% | max response [2] -7.61% | max response [3] 1.8% | max response [4] 4.05% | outcome [5]

CNC(C)C(=O)NC(C(=O)N1CCCC1C(=O)Nc1cccc2ncccc12)C(C)C (stereo not given)
inactive: outcome [1] | max response [2] 4.04% | outcome [3] | max response [4] 2.7% | outcome [5]

CC(=O)OC12CC(C)C(O)C1/C=C(/COC1OC(CO)C(O)C(O)C1O)CCC1C(/C=C(\C)C2=O)C1(C)C (stereo not given)
inactive: max response [1] -1.86% | max response [2] -3.67% | outcome [3] | outcome [4] | outcome [5]

NC(=O)[C@@H]1CC[C@H](c2ccc(OCc3ccccc3F)cc2)N1
inactive: max response [1] -6.02% | max response [2] 2.17% | outcome [3] | max response [4] -8.37% | outcome [5]

CC1=C(CO)CC(C(C)C2CCC3C4CC=C5CC(OC6OC(COC7OC(CO)C(O)C(O)C7O)C(O)C(O)C6O)CC(O)C5(C)C4CCC23C)OC1=O (stereo not given)
inactive: outcome [1] | max response [2] -8.19% | outcome [3] | max response [4] -0.551% | outcome [5]

CC1(C)CC(NC(=O)C(=O)Nc2ccc(Cl)cc2)CC(C)(C)N1
inactive: max response [1] -5.64% | max response [2] -2.65% | outcome [3] | max response [4] 4.82% | outcome [5]

C=C(COC(=O)CC(C)C)C1Cc2cc(C(C)=O)ccc2O1 (stereo not given)
inactive: outcome [1] | max response [2] -2.29% | outcome [3] | max response [4] 4.45% | outcome [5]

C=C1C2(C)CC3C4(C)C=CC(=O)OC(C)(C)C4CCC3(C)C1(C(=O)OC)C(=O)C(C)(O)C2=O (stereo not given)
inactive: max response [1] -7.15% | max response [2] -101% | outcome [3] | outcome [4] | outcome [5]

CN[C@H](CNC(=O)N1CCC[C@@H]([C@@H](OCCNC(=O)OC)c2cccc(Cl)c2)C1)C[C@H]1CCCOC1
inactive: max response [1] -5.16% | max response [2] 0.31% | outcome [3] | max response [4] 1.87% | outcome [5]

C=C1C(O)C(O)C2(CC3C(C)=CCC4C(C)(C(=O)O)CCCC34C)OC2C1O (stereo not given)
inactive: max response [1] -4.59% | max response [2] 1.46% | outcome [3] | max response [4] 2.87% | outcome [5]

O=C(O)[C@H]1Cc2ccccc2CN1
inactive: max response [1] 1.62% | max response [2] 4.72% | outcome [3] | max response [4] 0.759% | max response [5] 4.47%

Nc1nc2c(nc(Sc3ccc(Cl)cc3)n2[C@@H]2O[C@@H]3COP(=O)(O)O[C@H]3[C@H]2O)c(=O)[nH]1
inactive: max response [1] 1.71% | max response [2] 1.54% | max response [3] -3.37% | outcome [4] | outcome [5]

C[C@@H]1O[C@@H](O[C@H]2[C@H](O[C@H]3[C@H](O[C@H]4CC[C@@]5(C)C(CC[C@]6(C)C5CC=C5[C@@H]7CC(C)(C)C[C@@H](O)[C@]7(C)CC[C@]56C)[C@@]4(C)CO)O[C@H](C(=O)O)[C@@H](O)[C@@H]3O)O[C@H](CO)[C@H](O)[C@@H]2O)[C@H](O)[C@H](O)[C@H]1O (stereo not given in full)
inactive: max response [1] 3.95% | max response [2] -3.77% | outcome [3] | outcome [4] | outcome [5]
